Source: PubChem
eLon inh = inhibitors of E. coli Lon protease, primary screen, biochemical, fluorescence polarization | P0A9M0 | purified E. coli Lon protease | inhibition, % at 7.94 µM | 0.42% of 360,000 active | AID 602123, 2011; in the data active = inhibition above about 13%, passing the limit was not always enough
MEX-5 binding = MEX-5 zinc finger RNA-binding disruptors – biochemical, C. elegans, fluorescence polarization, MLPCN library, primary screen. Zinc finger protein mex-5 (Caenorhabditis elegans), Q9XUB2. 0.38% of 300,000 active. MEX-5/FITC-TCR2 RNA binding; active compounds read low. activity score (negative = inhibition of binding), % at 10 µM;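 active = inhibition past about -25% in most replicates, and total fluorescence under double the plate's negative control median, limit read from the data; inconclusive = replicates evenly split on the limit, or fluorescence at least double controls; inactive = too little inhibition in most replicates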
Target sequence (Q9XUB2 whole entry, looked up): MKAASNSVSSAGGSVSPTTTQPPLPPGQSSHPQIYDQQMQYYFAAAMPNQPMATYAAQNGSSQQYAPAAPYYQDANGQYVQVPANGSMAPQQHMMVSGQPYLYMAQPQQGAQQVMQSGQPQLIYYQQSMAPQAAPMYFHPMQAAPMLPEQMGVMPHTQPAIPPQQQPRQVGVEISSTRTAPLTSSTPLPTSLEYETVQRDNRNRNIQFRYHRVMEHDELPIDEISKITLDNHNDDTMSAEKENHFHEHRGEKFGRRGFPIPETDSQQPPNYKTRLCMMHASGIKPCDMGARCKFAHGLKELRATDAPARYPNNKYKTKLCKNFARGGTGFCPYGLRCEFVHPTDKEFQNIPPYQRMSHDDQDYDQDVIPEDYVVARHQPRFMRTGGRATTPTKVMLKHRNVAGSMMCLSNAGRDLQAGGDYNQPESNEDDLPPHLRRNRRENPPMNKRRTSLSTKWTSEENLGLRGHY
MCL1-BIM inh = inhibitors of MCL1 binding to BIM-BH3, primary screen, biochemical, fluorescence polarization. Induced myeloid leukemia cell differentiation protein Mcl-1 (Homo sapiens), Q07820. GST-MCL1 / FITC-Bim-BH3 fluorescence polarization. inhibition, % at 10.9 µM. 0.68% of 320,000 active;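 active = inhibition above the mean inhibition of all tested compounds plus 3 SD, set per campaign, cut at about 40% in these data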;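 note: higher means more loss of mP so more displacement of Bim peptide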
EBV gp42 block = Epstein-Barr virus gp42 inhibitors, primary screen, biochemical, uHTS, fluorescence polarization; inhibition, % (tested at 21.74 µM); Fluorescence polarization binding assay, mP read-out; 0.42% of 220,000 active; Glycoprotein 42 (Epstein-Barr virus (strain AG876)), Q1HVG2; in the data active = inhibition above about 50%
BCLXL inh = inhibitors of human Bcl-xL, primary screen, biochemical, fluorescence polarization, HTS; Bcl-2-like protein 1 (Homo sapiens), Q07817; GST-Bcl-xL / FITC-Bim BH3 peptide fluorescence polarization; AID 2129, 2009; 0.7% of 320,000 active; inhibition, % at 10.9 µM;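 active = inhibition above the mean of all tested compounds plus 3 SD, cutoff set per campaign, cut at about 30% in these data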;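 note: inhibitors lower millipolarization by displacing the labeled peptide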
Target sequence (Q07817 whole entry, looked up): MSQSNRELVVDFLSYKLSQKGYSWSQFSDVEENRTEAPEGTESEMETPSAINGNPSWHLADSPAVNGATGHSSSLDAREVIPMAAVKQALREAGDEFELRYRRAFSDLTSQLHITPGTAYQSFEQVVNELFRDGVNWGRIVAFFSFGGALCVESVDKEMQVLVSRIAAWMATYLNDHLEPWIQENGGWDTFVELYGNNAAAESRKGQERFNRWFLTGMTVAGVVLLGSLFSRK
GLD-1 RNA inh = GLD-1/TGE RNA complex disruptors, primary screen, biochemical, fluorescence polarization; Female germline-specific tumor suppressor gld-1 (Caenorhabditis elegans), Q17339; purified GLD-1 + fluorescein TGE RNA; inhibition, % at 5.96 µM; 0.44% of 320,000 active;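 active = percent inhibition above a per-plate cutoff, the plate mean of test compounds plus 3 SD, cut at about 30% in these data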
eLon confirm = E. coli Lon protease inhibitor retest, confirmation, biochemical, fluorescence polarization; AID 602230, 2012; 31% of 1,400 active; shares compounds with eLon inh; purified E. coli Lon; inhibition, % at 7.94 µM; in the data active = inhibition above about 16%
Of the large screens only hits and unclear results are named; the others gave an inactive call (follow-up assays come after a bar, where shown). Only some compounds are listed: those with a hit (about 1.4% of all), similar ones and a draw of the others.

Cc1ccccc1NC(=O)C1CCCN(c2ncnc3onc(-c4ccc(F)cc4)c23)C1 (stereo not given)	eLon inh 16 (no result: EBV gp42 block) | eLon confirm inactive
O=S(=O)(Nc1ccc(O)c(NS(=O)(=O)c2ccccc2)c1)c1ccccc1	eLon inh 18 (no result: EBV gp42 block) | eLon confirm inactive
F[B-](F)(F)c1cc2cc(Br)ccc2s1	eLon inh 27 (no result: MEX-5 binding, MCL1-BIM inh, EBV gp42 block, BCLXL inh, GLD-1 RNA inh) | eLon confirm 40
CC(=O)Oc1ccc2c(c1)OC(c1ccccc1)CC21CC(C)(C)NC(=S)N1 (stereo not given)	none
Cc1cc(O)ccc1N/C=C1\CCCC1=O	none
O=C(Nc1ccc(S(=O)(=O)Nc2ncccn2)cc1)c1ccc(Br)s1	eLon inh 28 | eLon confirm 34
CN(C)c1cc2c3ccccc3n(C)c2cc1N	eLon inh 41 (no result: MEX-5 binding, MCL1-BIM inh, EBV gp42 block, BCLXL inh, GLD-1 RNA inh) | eLon confirm 52
CC(NC(=O)CCCn1cc([N+](=O)[O-])cn1)c1ccccc1 (stereo not given)	none
Cc1ccc(N(CC(O)CN2CCOCC2)S(=O)(=O)c2ccc([N+](=O)[O-])cc2)cc1 (stereo not given)	eLon inh 16.7 (no result: EBV gp42 block) | eLon confirm inactive
CCOc1ccccc1C(C(=O)NC1CCCC1)N(C(=O)c1csnn1)C1CC1 (stereo not given)	none (no result: EBV gp42 block)
Cc1ccc(S(=O)(=O)n2cc(-c3ccccc3)c(N)n2)cc1	eLon inh 15.0 (no result: MEX-5 binding) | eLon confirm inactive
CCc1cccc(CC)c1N1C(=O)C2=C(SCCCS2)C1=O	eLon inh 180 (no result: MEX-5 binding, MCL1-BIM inh, EBV gp42 block, BCLXL inh, GLD-1 RNA inh) | eLon confirm 160
CCOc1cc(/C=C(/C#N)c2nc3ccccc3[nH]2)ccc1Oc1ccc([N+](=O)[O-])cn1	none
CC(C)CC(=O)NC(c1cccs1)c1ccc2cccnc2c1O (stereo not given)	none
Nc1ccc(S(N)(=O)=O)cc1	none (no result: eLon inh, EBV gp42 block)
Cc1c(NC(=O)NC(=O)c2ccc(F)cc2)c(=O)n(-c2ccccc2)n1C	none
Cc1nnc(NC(=O)CSc2nc3c(c(=O)n2CCc2ccccc2)SC(C)C3)s1 (stereo not given)	none
CC(=O)Nc1cc(Cl)ccc1OS(=O)(=O)c1ccc(C)cc1	eLon inh 45 | eLon confirm inactive
COCCn1c(SCC(=O)c2cc(C)n(C)c2C)nc2ccccc2c1=O	eLon inh 14.6 | eLon confirm inactive
Cc1ccc(S(=O)(=O)NC(=O)C2(C)CCN2C(=O)Cc2ccc(Cl)cc2Cl)nc1 (stereo not given)	none (no result: MEX-5 binding, MCL1-BIM inh, EBV gp42 block, BCLXL inh, GLD-1 RNA inh)
CCN(C(=O)C(C)OC(=O)c1nn(-c2ccccc2C(F)(F)F)cc1O)c1ccccc1 (stereo not given)	none (no result: MEX-5 binding, MCL1-BIM inh, EBV gp42 block, BCLXL inh)
CCOC(=O)[C@]12CCCC=C1N(Cc1ccco1)C(=O)[C@H](CC(=O)NCCC(C)C)C2	none (no result: MEX-5 binding, MCL1-BIM inh, EBV gp42 block, BCLXL inh, GLD-1 RNA inh)
Oc1cc(CNCc2ccccc2)c(O)cc1CNCc1ccccc1	eLon inh 52 (no result: MEX-5 binding, MCL1-BIM inh, EBV gp42 block, BCLXL inh, GLD-1 RNA inh) | eLon confirm inactive
CCOC(=O)N1CCN(C(=O)CSc2ccc3nnc(-c4ccncc4)n3n2)CC1	eLon inh 24 | eLon confirm inactive
COc1ccc(N=NC2=C(O)CC(C)(C)CC2=O)c(OC)c1	eLon inh 22 | eLon confirm inactive
Cc1ccc([C@H]2C(C(=O)O)=CC[C@@H](c3ccc(C(C)C)cc3)N2S(=O)(=O)c2ccc(C)cc2)cc1	eLon inh 16 (no result: MEX-5 binding, MCL1-BIM inh, EBV gp42 block, BCLXL inh) | eLon confirm inactive
CC(NC(=O)c1ccccc1Cl)c1nnc(SCC(=O)Nc2ccc(C(=O)O)cc2)n1C (stereo not given)	eLon inh 29 | eLon confirm inactive
CCOc1ccc(CC(=O)OCc2cc(=O)n3cc(Br)ccc3n2)cc1	eLon inh 42 (no result: MEX-5 binding) | eLon confirm inactive
COc1ccc(-c2csc(NCCc3nc4cc(C(=O)NCCCO)ccc4n3Cc3ccc(C)cc3)n2)cc1	none (no result: EBV gp42 block)
Cc1onc(-c2c(F)cccc2Cl)c1C(=O)ONC(=O)c1ccco1	eLon inh 17.3 | eLon confirm inactive
Cc1cc(C)cc(NC(=O)CN(C)CC(=O)N(CC(C)C)c2c(N)n(CC(C)C)c(=O)[nH]c2=O)c1	none (no result: MEX-5 binding, EBV gp42 block)
CCN(CC)c1nc2ccccc2nc1C(C#N)C(=O)NCCCOC (stereo not given)	none
COc1cc(S(=O)(=O)NC2CCCC2)ccc1-n1cnnn1	eLon inh 22 (no result: EBV gp42 block) | eLon confirm inactive
COc1cc(NC(=O)c2ccccc2F)ccc1NC(=O)c1cc2ccccc2o1	eLon inh 16.2 (no result: MCL1-BIM inh, EBV gp42 block, BCLXL inh, GLD-1 RNA inh) | eLon confirm inactive
Cc1ccc(/C(O)=C2\C(=O)C(=O)N(CC(C)O)C2c2ccccn2)cc1 (stereo not given)	none
NS(=O)(=O)c1ccc(Nc2nc(-c3ccc(F)cc3)cs2)cc1	none
O=C(CSc1nnc2c(n1)[nH]c1ccccc12)Nc1ccc(S(=O)(=O)Nc2ncccn2)cc1	eLon inh 18 (no result: MCL1-BIM inh, BCLXL inh, GLD-1 RNA inh) | eLon confirm 28
COc1cc(/C=N/NC(=O)COc2ccc(-n3cnnn3)cc2)ccc1OCC(N)=O	eLon inh 22 | eLon confirm inactive
N#CC(C#N)=C1C=C2C=C(N3CCCCCC3)CCC2CC1 (stereo not given)	eLon inh 151, MEX-5 binding inconclusive (no result: MCL1-BIM inh, BCLXL inh, GLD-1 RNA inh) | eLon confirm inactive
CCN(CC)c1ccc(N=C2C=CC(=O)C=C2NC(C)=O)cc1	eLon inh 38 (no result: MEX-5 binding, MCL1-BIM inh, EBV gp42 block, BCLXL inh, GLD-1 RNA inh) | eLon confirm inactive
COc1cc(CNC[C@H]2O[C@@H](n3ccc(N)nc3=O)[C@H](O)[C@@H]2O)ccc1OCc1cccc(Cl)c1	none (no result: MEX-5 binding, MCL1-BIM inh, EBV gp42 block, BCLXL inh, GLD-1 RNA inh)
Cc1cc2nc3c(=O)n(C4CCCCC4)c(=O)[nH]c3nc2cc1N	eLon inh 75, EBV gp42 block 141 (no result: MEX-5 binding, MCL1-BIM inh, BCLXL inh, GLD-1 RNA inh) | eLon confirm 115
O=C(CCc1nc2ccccc2c(=O)[nH]1)N1CCN(c2ccccc2Cl)CC1	none (no result: MEX-5 binding, MCL1-BIM inh, EBV gp42 block, BCLXL inh)
C=CC(C)N1C(=O)S/C(=C\c2ccc(N3CCOCC3)cc2C)C1=O (stereo not given)	none
Cc1cc(NC(=O)COC(=O)c2cc(S(=O)(=O)N3CCOCC3)ccc2N2CCCCC2)no1	eLon inh 54 | eLon confirm inactive
O=C(Nc1cccc(Cl)c1Cl)c1csc([C@@H]2O[C@H](CO)[C@H](O)[C@H](O)[C@H]2O)n1	eLon inh 14.8 (no result: MEX-5 binding, MCL1-BIM inh, EBV gp42 block, BCLXL inh, GLD-1 RNA inh) | eLon confirm inactive
Nc1nc(C2C(=O)CCCC2=O)cs1	eLon inh 30 | eLon confirm inactive
